Several values for one entry are separate records, joined by “and”; a condition that tells them apart may be missing. Equal values may be shown once. Compounds without any hit were thinned out: in the full panel of roughly 83,000, 20% have a hit.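 For each line, cells grew in 96-well plates with the test compound present at a single concentration for 48 hours.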 A number with no mark means an inactive call. Activity calls are given as the source filed them. How the source made its calls: active means growth percent below 10; inactive means the rest.
Each compound was assayed on MDA-MB-468 breast (assay: NCI-60 one-dose screen, 48 h (100 = growth as untreated, 0 = no growth, -100 = all killed)). Details: 10 µM unless noted.

| Compound | growth |
| --- | --- |
| O=C(NCc1cccnc1)c1cc(-c2csc3c(=O)cc(N4CCOCC4)oc23)cc2c1OCCO2 | 10.7% |
| CC[C@@H]1NC(=O)[C@@H]2CCCCN2C(=O)[C@@H]2CCCN2C(=O)[C@@H](NC(=O)[C@H](Cc2cc(F)cc(F)c2)NC(=O)Nc2ccc(C3CC3)cc2F)[C@H](C)OC(=O)[C@@H]2C[C@@H](C)CN2C1=O | -33.6% (active) |
| CCCc1[nH]c(-c2cc(N)ccc2Cl)c2c1C(=O)CCCC2 | 93.7% |
| COc1ccc2cc(-c3cnc4nonc4n3)ccc2c1 | -2.09% (active) |
| CC1=C(C(=O)c2ccccc2)C(c2ccc3c(c2)OCO3)NC(=S)N1 (stereo not given) | 54.3% |
| COc1cc(-c2ncn(/C=C\c3nnco3)n2)cc(C(F)(F)F)c1 | -28.9% (active) |
| COc1ccc(-c2cc(Nc3ccnc(N4CCOCC4)n3)on2)cc1 | 24.8% |
| Cc1[nH]c(C(=O)Nc2ccc(C(N)=O)cc2N2CCOC(C)C2)c(Cl)c1Cl (stereo not given) | 102% |
| COc1cccc(/C=C/C(=O)c2c(C)nc3ccccc3c2/C=C/c2ccccc2)c1OC | 43.3% |
| Cn1cc(-c2csc(-c3cn(CCOC(N)=O)c4ccccc34)n2)c2cccnc21 | 16.2% |
| O=S(=O)(Oc1ccc(-c2nnc(Nc3ccccc3)s2)cc1)C(F)(F)C(F)(F)C(F)(F)C(F)(F)C(F)(F)C(F)(F)F | 99.8% |
| CCN(CC)CCNC(=O)c1ccc(NC(C)=O)cc1 | 111% |
| Cc1cc(Nc2nc(-c3cccnc3)nc3ccccc23)n[nH]1 | 26.8% |
| N#Cc1ccc(OC(=O)Nc2ccc(Cl)c(Cl)c2)cc1 | 42.9% |
| COC(=O)[C@]12CC[C@@H](C)[C@H](C)[C@@H]1C1=CC[C@@H]3[C@@]4(C)C(C=O)=C[C@@](C)(COS(C)(=O)=O)C4[C@H](O)C[C@@]3(C)[C@]1(C)CC2 (stereo not given in full) | -64.7% (active) |
| COc1cc(NC2CCCCC2O)c2nc(-c3ccc(Cl)cc3)ccc2c1 (stereo not given) | 98.6% and 62.5% |
| O=S1(=O)CCC(N(/N=C/c2ccco2)c2ccccc2)C1 (stereo not given) | 108% |
| NNC(=O)c1ccc(-n2nc(-c3ccccc3)c3ccccc32)cc1 | 38.3% |
| Cc1nn(-c2ccccc2)c(Cl)c1/C=C(/NC(=O)c1ccccc1)c1nc2ccccc2[nH]1 | 113% |
| O=C(/C=C/c1cccc(O)c1)c1cccc(-n2cc(-c3ccc(Cl)cc3)[nH]c2=O)c1 | 37.6% |

| Compound | growth |
| --- | --- |
| N/C(=N\OC(=O)CSc1nc2ccccc2s1)c1ccc(Cl)cc1 | 100% |
| Cc1ccc(OC2=C(C#N)C(=N)N3C(=NN2)Sc2c(C)ccc(C)c23)cc1 | 110% |
| CCc1ccc(-c2ccc(NC3CCCCCC3)nn2)cc1S(N)(=O)=O | 102% |
| Cc1cc2nc3cc(C)c(N)cc3[n+](-c3ccccc3)c2cc1N | 2.5% (active) |
| CCCOC(=O)C(O)c1ccccc1 (stereo not given) | 102% |
| Clc1ccc(-c2nnc(-c3cccc4ccccc34)o2)cc1 | 19.1% |
| O=CN1N=C(c2ccc3c(c2)OCO3)CC1c1cccc(Nc2ccnc3cc(C(F)(F)F)ccc23)c1 (stereo not given) | 47.1% |
| COc1cc(/C=C/c2ccccc2)cc(OC)c1 | 103% |
| NC(=NCCCOc1ccc(F)cc1)Nc1ccc(Cl)cc1 | 12.5% |
| O=C(Cc1ccc(OCc2ccccc2)cc1)NCc1ccc2c(c1)OCO2 | 81.5% |
| Clc1ccc(-c2cc(-c3ccccc3)nc(N3CCN(CCCNc4ccnc5cc(Cl)ccc45)CC3)n2)cc1 | -34% (active) |
| CS(=O)(=O)Nc1cc(-c2ccc3ncc(C#N)c(NCc4ccccc4)c3c2)cnc1Cl | -53.9% (active) |
| C#CCOc1ccc2ncnc(N3CCC(NC(=O)CCl)CC3)c2c1 | 15.4% [8.25 µM] |
| O=C(CCc1nnc2sc(COc3ccccc3)nn12)c1nc2ncccc2[nH]1 | 100% |
| O=C1NN(c2ccccc2)C(c2ccc3c(c2)OCO3)N2CCC[C@@H]12 (stereo not given in full) | 121% |
| NC(=S)N/N=C/c1ccc(OC(=O)COc2cc(Cl)c(Cl)cc2Cl)cn1 | -0.374% (active) |
| Cc1cc2cc3cc(C)c(N(C)C)cc3nc2cc1N(C)C | 23.9% |
| COc1ccccc1NC(=O)C1CC(c2ccc(F)cc2)=NO1 (stereo not given) | 99.7% |
| OCCN1CCCCCCC1 | 101% |
| COC(=O)[C@]12CC[C@@H](C)[C@H](C)[C@@H]1C1=CC[C@@H]3[C@@]4(C)C(C=O)=C[C@@](C)(CO)[C@@H]4[C@H](O)C[C@@]3(C)[C@]1(C)CC2 | -12% (active) |
